Records with an inconclusive call do not appear. Where a call stands in place of a potency, no number is given. Active and inactive are the calls of the source. Calls come from the whole dose curve; as a rule, active = well fitted cell-killing curve with a large enough effect; inconclusive = small, poorly fitted or top-dose-only effect, or effect the other way; inactive = no such curve, though single readings can be large or run the other way.
Potency is the fitted concentration of half-maximal effect.

A short description of the assay: Viability qHTS for spleen associated tyrosine kinase inhibitor (SYKi) naive MV4-11 cells (AID 1963823). Note: nearly all actives have a fitted effect of over 40% in size. The note with it: MV4-11 AML viability, CellTiter-Glo luminescence, 72 h; series mostly up to 45 µM. The gist of the method:
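Read-out: CellTiter-Glo luminescence. Exposure: 72 hr, 37 C, 5% CO2, 95% humidity. Cells: MV4-11 without SYK inhibitor history, 500/well, qHTS format.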
On the technique in general: qHTS replaces the single test concentration by a dilution series.
Consider `O=C(CCl)c1ccc(Cl)cc1Cl`, for which the Potency entry is “inactive”.

As to `CCN(Cc1ccc(Cl)nc1)/C(=C/[N+](=O)[O-])NC`, the Potency entry was “inactive”.

As to `CN1CCC(O)(c2ccc(F)cc2)C(C(=O)c2ccc(F)cc2)C1` (stereo not given), the Potency result is “inactive”.

Consider `C[C@@H]1CC[C@@]2(OC1)O[C@H]1C[C@H]3[C@@H]4CC=C5C[C@@H](O[C@@H]6O[C@H](CO)[C@@H](O[C@@H]7O[C@@H](C)[C@H](O)[C@@H](O)[C@H]7O)[C@H](O)[C@H]6O[C@@H]6O[C@@H](C)[C@H](O)[C@@H](O)[C@H]6O)CC[C@]5(C)[C@H]4CC[C@]3(C)[C@H]1[C@@H]2C`, for which the Potency was 1660 nM (active).

In the case of `CC(C)(C)c1ccc(O)cc1`, the Potency entry was “inactive”.

For the compound `CO/C1=C/C(C)=C\[C@@H](C)[C@@H](O)[C@@H](C)C/C(C)=C\C=C/[C@H](OC)[C@@H]([C@@H](C)[C@@H](O)[C@H](C)[C@@]2(O)C[C@@H](O)[C@H](C)[C@@H](C(C)C)O2)OC1=O`, the Potency was 22.1 nM (active).

As for `Clc1cccc(N2CCNCC2)c1`, the Potency entry is “inactive”.

Take `CCNc1nc(Cl)nc(NCC)n1`: the Potency result was “inactive”.

For the compound `Cc1[nH]ncc1-c1cc2nc([C@@H]3CC4CCN3CC4)[nH]c(=O)c2s1`, the Potency is 3320 nM (active).

Take `CN1C(=O)NC(=O)C(C)(C2=CCCCC2)C1=O` (stereo not given): the Potency result is “inactive”.

For the compound `O=C(N/N=C/c1ccc([N+](=O)[O-])o1)c1cc([N+](=O)[O-])cc([N+](=O)[O-])c1O`, the Potency entry is “inactive”.

As for `C[C@@H](C1CC[C@@]2(O)C3=CC(=O)[C@@H]4C[C@@H](O)[C@@H](O)C[C@]4(C)[C@H]3CC[C@]12C)[C@H](O)CCC(C)(C)O` (stereo not given in full), the Potency result is “inactive”.

On to `CC(=O)OC[C@H]1O[C@@H]([S-])[C@H](OC(C)=O)[C@@H](OC(C)=O)[C@@H]1OC(C)=O.CC[PH+](CC)CC.[Au]`, for which the Potency was 209 nM (active).

As for `COc1ccc(C(=O)N2CCCC2=O)cc1`, the Potency entry is “inactive”.

Take `Cc1ccc2c(c1)C1CN(C)CCC1N2` (stereo not given): the Potency result is “inactive”.

With `O=C(NC(O)C(Cl)(Cl)Cl)NC(O)C(Cl)(Cl)Cl` (stereo not given), the Potency entry is “inactive”.

As for `COc1cc(C)[nH]c(=O)c1CNC(=O)c1c(C)n([C@H](C)C2CCOCC2)c2ccccc12`, the Potency result was “inactive”.

`CCC(=O)O[C@@H]1C=C2CCC3C(CCC4(C)C3CC[C@@H]4OC(=O)CC)C2CC1` (stereo not given in full): the Potency entry is “inactive”.

For the compound `CC(C)[C@]12O[C@H]1[C@@H]1O[C@]13[C@]1(O[C@H]1C[C@H]1C4=C(CC[C@@]13C)C(=O)OC4)[C@@H]2O`, the Potency was 16.6 nM (active).

`CC[N+](CC)(CC)CC`: the Potency result is “inactive”.

Regarding `COP(=S)(OC)Oc1ccc(SC)c(C)c1`, the Potency entry was “inactive”.

Consider `ClC1=C(Cl)C2(Cl)C(CBr)CC1(Cl)C2(Cl)Cl` (stereo not given), for which the Potency result was “inactive”.

Take `COP(=O)(OC)C(O)C(Cl)(Cl)Cl` (stereo not given): the Potency result was “inactive”.

On to `CCC(=O)OC1(c2ccccc2)CCN(C)CC1`, for which the Potency result is “inactive”.

With `C[N+]1(CCF)[C@@H]2CC[C@H]1CC(OC(=O)C(O)(c1ccccc1)c1ccccc1)C2` (stereo not given in full), the Potency result is “inactive”.

Take `CN1[C@H]2CC(O)C[C@H]1[C@H]1O[C@H]12` (stereo not given in full): the Potency result was “inactive”.

Consider `COc1cc2c(cc1F)C(c1ccccc1Cl)=Nc1c(n[nH]c1C)N2`, for which the Potency was 517 nM (active).

Consider `Oc1ccc(Cl)cc1Cc1ccccc1`, for which the Potency is 24600 nM (active).

In the case of `COc1cc(CC(C)N)cc(OC)c1OC` (stereo not given), the Potency entry is “inactive”.

On to `N[C@@H](Cc1ccc(Oc2cc(I)c(O)c(I)c2)c(I)c1)C(=O)O`, for which the Potency entry is “inactive”.

In the case of `Cc1cccc(C)c1NC1=NCCCS1`, the Potency entry is “inactive”.

On to `C=C(C)[C@@H]1CCC(C)=C[C@H]1c1c(O)cc(CCCCC)cc1O`, for which the Potency is 20900 nM (active).

For `Nc1ccc(Cl)cc1`, the Potency entry is “inactive”.

As for `COc1cc(C[C@@H](C)N)c(OC)cc1C`, the Potency entry was “inactive”.

In the case of `CCCCCCCCCCCC[N+](C)(C)CCOc1ccccc1`, the Potency is 2660 nM (active).

On to `CCN(CC)CCOC(=O)C(C)(c1ccccc1)c1ccccc1`, for which the Potency entry was “inactive”.

In the case of `CC(C)=CC1C(C(=O)OCN2C(=O)C3=C(CCCC3)C2=O)C1(C)C` (stereo not given), the Potency entry was “inactive”.

On to `CC1(C)CC(O)CC(C)(C)N1O`, for which the Potency result is “inactive”.

As to `CN(C)c1cc2c(cc1Sc1nc3c(N)nccc3n1CCNCC(C)(C)C)OCO2`, the Potency was 186 nM (active).

For the compound `CC(C)(O)/C=C\C(=O)[C@](C)(O)[C@H]1[C@H](O)C[C@]2(C)[C@@H]3CC=C4[C@@H](C=C(O)C(=O)C4(C)C)[C@]3(C)C(=O)C[C@@]12C`, the Potency is 59 nM (active).
